Rows were chosen to be rich in hits. Some 2.9% of all compounds tested hit in one or more screens of this group.
ADAM10 inh: inhibits human ADAM10; hit rate 0.62% among 370,000; AID 720582; inhibition, % at 7 µM; recombinant ADAM10, EDANS/DABCYL FRET peptide cleavage, 3 h;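 active = inhibition above a per-campaign cutoff equal to the mean of compounds falling between control-based bounds plus 3 SD, cut at about 20% in these data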;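 note: 0% = DMSO wells while the 100% control is not disclosed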
KLK7 zymogen act: activates the human kallikrein-7 zymogen; purified proKLK7, EDANS-DABCYL substrate fluorescence; 100% is mature enzyme control, 0% vehicle; P49862; activation, % at 7 µM; hit rate 0.9% among 370,000;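 active = activation above the mean of all tested compounds plus 3 SD, computed per campaign excluding outliers beyond control limits, cut at about 13% in these data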
ADAM17 inh: inhibitors of human ADAM17 | P78536 | recombinant ADAM17, EDANS/DABCYL FRET peptide cleavage | inhibition, % at 6.95 µM | hit rate 0.83% among 370,000 | AID 720648;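 active = inhibition above the mean of compounds lying between control limits plus 3 SD, set per campaign, cut at about 8.5% in these data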;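 note: 0% = DMSO-only wells as the low control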
PLC-gamma1 inh: PLC-gamma1 (human) inhibition, primary screen; inhibition, % at 12.2 µM; hit rate 0.84% among 370,000; P19174; purified PLC-gamma1, fluorogenic substrate, fluorescence; in the data active = inhibition above about 9.5%
PLCb3 inh: inhibitors of human phospholipase C beta3; hit rate 0.18% among 370,000; AID 720704; inhibition, % at 12.2 µM; Q01970; Purified PLC-beta3, fluorogenic substrate, fluorescence;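 note: 0% = median of compound wells on plate and 100% = full blocker control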
PLCg1 ctr: counter-screen for PLC-beta3 inhibitors: inhibitors of human PLC-gamma1; AID 743258; shares compounds with PLC-gamma1 inh; hit rate 3.1% among 3,300; inhibition, % at 12.3 µM; purified PLC-gamma1, fluorogenic substrate, fluorescence; in the data active = inhibition above about 9.5%
PLCb3 confirm: confirmation of human PLC-beta3 inhibitors | shares compounds with PLC-gamma1 inh | purified PLC-beta3, fluorogenic substrate fluorescence | inhibition, % at 12.3 µM | hit rate 1% among 3,300
Active calls of the source: *; · = not tested or not shown. Cut-off read from the data, not from the text of the source, unless noted: active = inhibition above about 11%; inactive = the rest.

SMILES | ADAM10 inh | KLK7 zymogen act | ADAM17 inh | PLC-gamma1 inh | PLCb3 inh | PLCg1 ctr | PLCb3 confirm
COC(=O)c1ccc(C)c(NC(=O)Cn2cnc3ccccc3c2=O)c1 | -8 | 0 | 3 | 9 | 11* | -9 | -7
CCC(C(=O)NCCCN1CCN(C)CC1)n1nc(C)c2sc3ccccc3c2c1=O (stereo not given) | -23 | 0 | -12 | 9.6* | -13 | -3 | -4
CC(C)(C)OC(=O)C[C@H]1C/C=C\C[C@@H](CC(=O)N(CCO)Cc2ccccc2)C(=O)N2CCC[C@@H]2COC1=O | 7 | -1 | 9 | 0 | 11* | -5 | -2
Cc1ccc(COc2cccc3c2CCN(Cc2ccc(F)cc2)C3=O)cc1 | 0 | 0 | 3 | -1 | -4 | · | ·
CC1=NN(c2ccccc2)C(=O)/C1=C/c1ccc[nH]1 | 8 | 1 | 7 | 3 | 5 | · | ·
COc1ccc(OC)c(NC(=O)NCCc2c[nH]c3ccccc23)c1 | -2 | 0 | -2 | 12* | -1 | -6 | -4
COc1ccc(Cn2c(NC(=O)c3ccccc3)nc(Cc3ccccc3)c2Cc2ccccc2)cc1 | -2 | -6 | 7 | -14 | -29 | · | ·
NC(=O)c1ncn([C@@H]2O[C@H](CNCc3ccc(-c4cc(C(F)(F)F)ccc4Cl)o3)[C@@H](O)[C@H]2O)n1 | -15 | -1 | -1 | 1 | -2 | · | ·
Cc1cc(C(=O)NNC(=S)NCC(C)C)no1 | 3 | 0 | 1 | 4 | 6 | · | ·
CCN(CC)c1ccc(N=Nc2nn(C)c(C)c2[N+](=O)[O-])cc1 | 8 | 0 | 5 | 9 | 4 | · | ·
Cc1ccc(CN2CCN(/N=C/c3sccc3C)CC2)c(C)c1 | -3 | 0 | 2 | 11* | 7 | 0 | 0
COC(=O)[C@]12C[C@H](CC(=O)N3CCOCC3)C(=O)N(Cc3ccco3)C1=C[C@H](COCc1ccccc1)O[C@@H]2C | 1 | 0 | -1 | -1 | 1 | · | ·
COC(=O)[C@@]12C[C@@H](CC(=O)N3CCN(C(=O)c4ccco4)CC3)C(=O)N(Cc3cccc4ccccc34)C1=CCC(C)(C)C2 | 9 | 1 | 3 | 1 | -2 | · | ·
COc1ccc(-c2nnc3n2N=C(c2cccc([N+](=O)[O-])c2)CS3)cc1 | -17 | 0 | -2 | 2 | -2 | · | ·
CCC(=O)NCCc1nc2ccccc2n1Cc1ccc(C)cc1 | -6 | 0 | -1 | 19* | -2 | -8 | -5
CCCC(=O)OCC(=O)Nc1ccc(N=Nc2ccccc2)cc1 | 9 | 0 | 5 | 9.6* | 9 | 3 | 2
CCN1CCN(C(=O)CN(CCc2ccccc2)S(C)(=O)=O)CC1 | 14 | 0 | 1 | 9.9* | 3 | -6 | 0
COc1ccc(CN2CCN(c3ccccn3)CC2)c(OC)c1 | 11 | 0 | 4 | 10* | 3 | -8 | 0
Cc1ccc2nsnc2c1S(=O)(=O)NCCc1c(C)[nH]c2ccc(F)cc12 | 6 | 0 | 7 | 10* | 8 | -1 | -3
CCCCCn1nnnc1C1c2ccccc2OCC(=O)N1Cc1ccco1 (stereo not given) | 0 | 0 | 1 | 1 | 3 | · | ·
C=CCN1CCN(C(=O)CCc2ccccc2)CC1 | -4 | 0 | -1 | 1 | -2 | · | ·
CC(=O)Nc1ccc(NC(=O)CCCSc2nc3ccccc3[nH]2)cc1 | 2 | 0 | 3 | 13* | 2 | 5 | 5
COc1cccc(-n2c(C)nnc2SCC#N)c1 | 11 | 0 | 6 | 12* | 13* | -4 | -1
Cc1cccc(Cn2cc(COC(=O)NCC(C)C)nn2)c1 | 2 | 0 | 2 | 4 | -1 | · | ·
O=C(NCC(c1ccco1)N1CCCC1)c1cn(-c2ccccc2)nc1-c1ccc(F)cc1 (stereo not given) | -2 | 0 | -6 | -2 | -5 | · | ·
C[C@H](O)[C@@H]1CN2CCc3ccc(-c4ccc5c(c4)OCO5)cc3[C@@H]2C[C@@H]1N(C)C(=O)Nc1ccccc1 | 0 | 1 | -3 | 0 | -1 | · | ·
CN1C(=O)SC(Nc2ccccc2)C1=O (stereo not given) | 9 | -1 | 2 | 9.5* | 8 | -1 | 2
